Assay results from PubChem BioAssay (EPA / NIEHS).
Results filed as inconclusive are left out. The source made the active and inactive calls. The calls were made as follows: active = hit-call score of the fitted dose curve at least 0.9, where 1 is the maximum; inconclusive = response in the unintended direction; inactive = score below 0.9.

Assay: CCTE_Mundy_HCI_hN2_NOG_NeuriteCount: CCTE's Neurite Outgrowth Assay in human hN2 cells for Neurite Count, Mundy Lab (AID 2284219)
Procedure: CCTE_Mundy_HCI_hN2_NOG is a multiplexed, cell-based-readout assay that uses immature neurons derived from hNP1 neuroprogenitor cells with measurements taken at 50.33 hours after chemical dosing in a microplate: 96-well plate.CCTE_Mundy_HCI_hN2_NOG_NeuriteCount is one of four components of the CCTE_Mundy_HCI_hN2_NOG assay. It measures neurite outgrowth related to number of neurites using High Content Imaging of fluorescently labelled markers.[…] Using a type of morphology reporter, loss -of-signal activity can be used to understand developmental effects.
Exposure starts 2 hours post-plating by adding 10 ul of the working solution to 90 ul of media in the wells for a 1/10 dilution. Forty-eight hours after chemical treatment cells are fixed by direct addition of 100 ul of warm (37C) Dulbecco's phosphate buffered saline (DPBS) fixative solution containing 8% paraformaldehyde, 8% sucrose, and 0.1% of 3 mg/ml Hoechst 33342 into each well. Primary antibodies are prepared by dilution in Immunocytochemical Staining Buffer (ISB), 10X Dulbecco's PBS, 0.1% Saponin, 5% Bovine Serum Albumin, 0.5% NaN3 (Sodium Azide) and betaIII-tubulin (rabbit anti-betaIII-tubulin, 1:800) followed by Alexa Fluor-488 secondary (1:500) to label neuronal cell bodies and neurites. A Cellomics ArrayScan VTi HCS Reader is used for automated image acquisition and analysis of neurite outgrowth.

SMILES	AC50	outcome
CCC[CH2][Sn]([CH2]CCC)([CH2]CCC)[O][Sn]([CH2]CCC)([CH2]CCC)[CH2]CCC	0.0478 µM (active)	–
O=[As]O	6.15 µM (active)	–
O=C(O)CNCP(=O)(O)O	–	inactive
C=CCN1CC[C@]23c4c5ccc(O)c4O[C@H]2C(=O)CC[C@@]3(O)[C@H]1C5	–	inactive
C[n+]1ccc(-c2cc[n+](C)cc2)cc1	–	inactive
[CH3][Sn]([CH3])[CH3]	–	inactive
[CH3][Hg][Cl]	0.118 µM (active)	–
O.O.O.O.O.[Cd+2].[Cd+2].[Cl-].[Cl-].[Cl-].[Cl-]	30 µM (active)	–
CC(=O)[O-].CC(=O)[O-].O.O.O.[Pb+2]	2.19 µM (active)	–
Brc1ccc(Oc2ccc(Br)cc2Br)c(Br)c1	8.93 µM (active)	–
CN[C@]1(c2ccccc2Cl)CCCCC1=O	–	inactive
CN1C(=O)CN=C(c2ccccc2)c2cc(Cl)ccc21	–	inactive
